According to ChEMBL document CHEMBL4888484, “Replenishing the malaria drug discovery pipeline: Screening and hit evaluation of the MMV Hit Generation Library 1 (HGL1) against asexual blood stage Plasmodium falciparum ,using a nano luciferase reporter read-out” (2022):
Screen size: about 150,000 compounds; about 540 (0.36%) showed an effect of 50% or more. For the sample, strong results were picked, then their nearest neighbours and some compounds at random.

What follows are molecules tested on Plasmodium falciparum (assay: Primary screen in NF54 nanoGlo assay, in single point, at 2uM, 72h; a lower Z score goes with more inhibition). Details: timepoint 72 hour.
Type: functional, Erythrocyte

Compound	% Inhibition [%]	Z score
COCCN1C(=O)c2ccc(C(=O)NCc3ccncc3)cc2C1=O	-3	0.39
COc1cccc(-c2nn(-c3nc(-c4ccccc4)cc(C(F)(F)F)n3)c(-c3cccc(OC)c3)c2Cl)c1	38	-3.81
CC(C)CN1CCCC1C(=O)N1CCO[C@H]2CCC[C@H]21 (some centres undefined)	-5	0.92
Cc1ccc(-n2cc(NC(=O)c3cc(C)no3)cn2)c(C)c1	-5	0.56
Cc1nn(C)cc1-c1nn(-c2nc(C3CC3)cc(C(F)(F)F)n2)c(-c2cn(C)nc2C)c1C	46	0.79
O=C(Cn1cc(-c2ccccc2)ncc1=O)NC[C@@H]1CCCN2CCCC[C@H]12	-8	0.97
CN(CC(F)(F)F)C(=O)CNc1ncccn1	3	-0.38
Fc1ccc(-c2nc3c(cnn3C3CCCC3)[nH]2)cc1	-6	0.81
N#Cc1ccccc1OCCN1CCS(=O)(=O)CC1	-3	0.38
Cc1ccc(CN2CCN(C[C@@H](O)Cn3c4ccccc4n4c(=O)cc(C)c(C#N)c34)CC2)c(C)c1	86	-13.14
Cc1cc(C(=O)Nc2cccc(C(F)(F)F)c2)cc2c1N(C)S(=O)(=O)c1ccccc1-2	-3	0.47
Cc1nnc([C@@]23COC[C@@H]2CN(C(=O)c2cccc4[nH]ccc24)C3)o1	-10	1.33
COc1cccc(NC(=O)Cn2ccc3ccc(-c4nnc(C)o4)cc32)c1	7	-0.81
Cc1nn(C)c2nc(OCC(=O)NC(C)(C)C)cc(C(F)(F)F)c12	-8	0.92
Cc1c(-c2cnn(C)c2)cc(C#N)n1C(F)F	-7	1.32
Cc1cnccc1NCCNCc1ccnc(C(C)C)n1	-15	1.39
CC[n+]1c(/C=C/N(C)c2ccccc2)oc2ccccc21	80	-10.29
Cc1cc(NCc2csc(N(C)C)n2)nc(Nc2cccc(O)c2)n1	-3	0.61
O=C(CN1CCCN(c2ccc(C(F)(F)F)cn2)CC1)Nc1ccccc1	0	0.05
O=S(=O)(CCC1Cc2ccccc2C1)N1CCC[C@@](O)(C(F)(F)F)CC1	34	-3.86
CCn1cncc1CNC1CCN(c2ccc3c(c2)CCC3)CC1	-14	1.42

Compound	% Inhibition [%]	Z score
COCc1ccc(CNCc2cc3cc(Cl)c(Cl)cc3[nH]2)cc1	-13	1.44
O=C(Nc1ccccc1F)C1CCN(c2cc(C3CC3)ncn2)CC1	-16	3.11
CN1CCC(NCC[C@@H](Cc2ccccc2Cl)c2ccc(Cl)cc2)CC1	72	-14.93
Cc1ccc(C(=O)Nc2cc(C(=O)N3CCCCC3C)cc(C(=O)N3CCCCC3C)c2)cc1 (centres undefined)	6	-0.87
CC(C(=O)Nc1nccs1)N1CCCC(c2ccn[nH]2)C1 (centres undefined)	50	-9.08
Cc1cc(C2CCC(C(=O)NCC3CC3)CN2C(=O)NC(C)C)ccc1F (centres undefined)	0	0
CC1CCC(C(C)C)C(OC(=O)COC(=O)c2ccncc2)C1 (centres undefined)	-10	1.31
CC(=O)Nc1ccc2nc(N3CCC(C(=O)NC4CC4)CC3)cc(C)c2c1	8	-1.23
O=C(Cc1ccc(Cl)cc1)Nc1cnc(-n2ccnc2)nc1	4	-0.61
CN(C(=O)Cn1c(=O)n(C)c(=O)c2ccccc21)C1CCCCC1	-1	0.19
O=C(c1ccccc1)c1ccc(O)c(CN2CCCN(c3ccc(C(F)(F)F)cn3)CC2)c1O	84	-8.75
O=C(NCc1ccc(-n2cncn2)nc1)c1ccncc1	-19	1.67
Cc1csc(NC(=O)c2cc(-c3ccccc3)on2)n1	-6	1.01
COC(=O)c1cc(OC)ccc1-c1cccc(C(=O)N2CCNC[C@@H]2C)c1	-17	1.67
Cc1noc(C)c1CC(=O)N1CCCCCC1	-23	2.1
CN(C)c1cncc(-c2cc(O)cc(CC[C@H]3CCCCN3)c2)n1	-2	0.33
CCC1([C@@](O)(C#CCN2CCCCCC2)c2ccccc2)CCCC1	-16	1.41
O=C(COc1ccc(Br)cc1)N1CCN(S(=O)(=O)c2ccc3ccccc3c2)CC1	-3	0.36
C[C@H]1[C@@H]2[C@@H](O)C([C@H](C)C(=O)NC3CCCC3)CC[C@@]2(C)CC[C@@H]1NC(=O)c1ccc(C#N)cc1 (some centres undefined)	37	1.5
Cc1[nH]c2ncnc(NC(=O)c3cccc(S(=O)(=O)NC4CC4)c3)c2c1C	-21	3.01
O=c1c2ccccc2nc(Cc2ccccc2)n1Nc1ccccc1	-13	1.76

Compound	% Inhibition [%]	Z score
O=C(Cn1nnc2ccccc21)N(Cc1cccnc1)C1(C(=O)Nc2ccc3c(c2)OCO3)CCCCC1	36	-0.52
CC(C)N(C)C(=O)C1CCN(C(=O)[C@@H](N)C(C)(C)C)CC1	-1	0.1
Cc1ccc2c(NC(=O)NCC3(CO)CCC3)cccc2n1	-9	1.22
Cc1cccc(Cc2c(C)nn(-c3nc(C)cc(C)n3)c2O)c1	36	2.2
CCN(Cc1nc(C(N)=O)no1)Cc1c(F)cccc1Cl	-6	1.04
CCOC1CC(NC(C)C(=O)N(C)Cc2cccc(F)c2)C12CCCC2 (centres undefined)	4	-0.62
CC(C)(C)[C@H]1CCc2c(sc(NC(=O)CN3CCCC3)c2C#N)C1	10	-1.29
CC(C)[C@H]1CN(C)CCN1Cc1ccc2cc(O)ccc2c1	-17	2.23
Cc1cccc(Cl)c1C(=O)NC(C1CCNCC1)[C@H]1C[C@H](O)C1 (some centres undefined)	-9	1.88
Cc1nc(NC(=O)CC2=CCCCC2)n(C)n1	5	-0.53
CCOC(=O)Nc1nc(C)c(-c2nc3ccccc3c(=O)n2-c2ccc(OC)cc2)s1	37	0.52
O=C(c1cccs1)N(Cc1ccccn1)c1nc2ccccc2s1	4	-0.46
C[C@@H](c1nc(C(C)(C)C)no1)N1CCN(C(c2ccccc2)c2ccccc2)CC1	-18	1.54
COc1ccc(Cl)cc1C(=O)Nc1cc(C2CC2)nn1-c1nc(C)cc(=O)[nH]1	63	-6.61
O=C(NCC1CCOCC1)c1ccc(-c2ccc(C(F)(F)F)cn2)cc1	1	-0.21
CCc1ccc(-c2cc3n(n2)C[C@@](C)(C(=O)NC2CCCCC2)N(c2cc(C)cc(C)c2)C3=O)cc1	71	-11.34
CCOC(=O)N1CCCC[C@H](NC2CCN(c3ccc(F)c(F)c3)CC2)C1	4	-0.83
O=C(c1nc2ccccc2[nH]1)N1CCN(c2ccccc2F)CC1	-1	0.23
CN1CC[C@H](CN(C)Cc2ccc3cc(O)ccc3c2)C1	56	-7.71
Cc1ccc(CN2C[C@@H](CO)[C@H](NC(=O)C3CCC3)C2)o1	-6	0.86
COc1ccc(Cl)cc1CNCCN(C)C	-7	0.59

Compound	% Inhibition [%]	Z score
CS(=O)(=O)N1C[C@H]2CC[C@@H](C1)N(C(=O)c1ccc3[nH]nnc3c1)C2	-7	1.17
CNC(=O)c1ccc(OC)c(-c2ccc(NCCN3CCOCC3)nc2)c1	-7	1.05
COc1ccccc1-c1cn[nH]c1-c1ccc(OCc2cc(C)ccc2C)cc1O	0	0
COCC1(CNC(=O)c2ccc(-c3ccncc3C)cc2)CCC1	8	-1
COc1ccc(NC(=O)C2(N(Cc3nc(-c4ccccc4)cs3)C(=O)Cn3nnc4ccccc43)CCCCC2)cc1	55	-6.2
Cc1ccc2nc(-c3cc4ccccc4o3)cn2c1	61	-5.65
Cn1cnnc1N1CCN(C(=O)NC[C@]2(C)C[C@H]2c2ccccc2)CC1	-9	1.79
CCc1nn(C)c(OC)c1CNC(=O)N[C@@H]1Cc2ccccc2[C@H]1O	-13	1.27
COc1ccc(Cl)cc1C(=O)N[C@H]1CCc2nn(C)c(=O)cc2C1	-18	3.11
c1ccc2cc(-c3ccc4ccccc4n3)ccc2c1	41	-1.59
COc1cccc(N2CCC(N3CCC4(CC3)CNC(=O)O4)CC2)c1	-2	0.35
CCN(CC)S(=O)(=O)c1ccc(F)c(C(=O)OCCNC(C)=O)c1	-10	0.84
C[N+]12CCCC[C@@H]1[C@H](COC(=O)c1ccccc1Cl)CCC2 (some centres undefined)	7	-0.65
Cc1nc(NC(=O)NCCn2ncnn2)sc1C	31	-4.22
O=C(Nc1ccc(Cc2ccc(NC(=O)c3ccc(Br)cc3)c(O)c2)cc1O)c1ccc(Br)cc1	60	-1
CNC(=O)CCCN(C)c1ccnc2cc(Br)cnc12	-9	1.06
CCn1c(N2CCC[C@H](C(=O)NCc3cccc(Cl)c3)C2)cc(=O)n(C)c1=O	-20	3.09
Cc1cc(N(C)CCC2CC2)nc([C@H](C)N(C)CCC2CC2)n1	59	-9.38
C[C@]1(c2cnccn2)NC(=O)N(Cc2cc(F)ccc2OC(F)F)C1=O	-4	0.57
